PubChem BioAssay (Tox21)
Unmarked numbers belong to inactive results. Records with an inconclusive call do not appear. Entries that show only a call come without a potency. The source made the active and inactive calls. Unless noted, calls follow the shape of the dose curve; as a rule, active = well fitted curve in the direction sought with a large enough effect in the repeat runs; inconclusive = weak or mixed curves; inactive = no such curve, though single readings can be large; an effect the other way counts as inactive or inconclusive.

How the values were obtained:
[1] = target: Thyrotropin receptor (Homo sapiens) (UniProt P16473); assay: qHTS assay to identify small molecule agonists of the thyroid stimulating hormone receptor (TSHR) signaling pathway (AID 1224843; calls by dose curve; also: nearly all actives have a fitted effect of over 45% in size)
In short: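 HEK293/TSHR, 800 cells/well; cpd 30 min RT; add cAMP-d2 + anti-cAMP-cryptate, 1 h RT; fluorescence read on plate reader. 15-pt titration, n=3.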

[2] = qHTS assay to identify small molecule agonists of the hypoxia (HIF-1) signaling pathway - cell viability counter screen (AID 1224844; calls by dose curve; also: nearly all actives have a fitted effect of over 50% in size)
In short: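 HRE-bla ME-180; 0.5% dFBS; cpd 17 h, 37C, 5% CO2; CellTiter-Glo lum., 30 min RT, post-FRET read, same wells.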

[3] = qHTS assay to identify small molecule agonists of H2AX (AID 1224845; active = well fitted activation curve with a large enough effect in the signal ratio in the repeat runs, not every such curve was filed as active; the % refers to the signal ratio)
In short: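 Wild-type CHO-K1 cells, plated overnight, exposed 3hr at 37C to 15 concentrations (0.76% DMSO final). Lysed, then HTRF anti-pH2AX (S139) cryptate and anti-H2AX-d2 antibodies, 24 hr room temperature; 665/620 nm emission read.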

[4] = qHTS assay to identify small molecule agonists of H2AX - cell viability counter screen (AID 1224847; calls by dose curve; also: top concentration of the series differs between compounds; nearly all actives have a fitted effect of over 30% in size)
In short: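 Viability of CHO-K1 (wild type) cells after 3 hr compound exposure was measured by CellTiter-Glo luminescence.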

[5] = qHTS RealTime-Glo MT Cell Viability Assay in HepG2 cells - 24 hour (AID 1224867); also: nearly all actives have a fitted effect of over 50% in size
In short: (§1)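 HepG2 cells (600/well) were dispensed with RealTime-Glo reagents, incubated 5 h at 37 °C, then treated with compounds in DMSO for up to 40 h. Nonlytic NanoLuc luminescence reflecting viable cells was read at each stated time point.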

[6] = qHTS RealTime-Glo MT Cell Viability Assay in HEK293 cells - 32 hour (AID 1224868); also: nearly all actives have a fitted effect of over 50% in size; also: potency is read from the fitted curve at half-maximal effect
In short: (§2)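 HEK293 cells seeded with NanoLuc/prosubstrate reagent, rested 5 h at 37 C, then dosed and kept at 37 C up to 40 h. Nonlytic real-time luminescence from viable cells read at 0, 8, 16, 24, 32 and 40 h.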

[7] = A CellTox Green Cytotoxicity Assay to monitor cytotoxicity in HEK293 cells - 0 hour (AID 1224869); also: nearly all actives have a fitted effect of over 50% in size
In short: (§3)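 Tox21 screen in HEK293: membrane-impermeant cyanine dye fluoresces on binding dead-cell DNA; compound pinned 5 h post-seeding, plates held at 37 C, signal read repeatedly through 40 h.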

[8] = qHTS RealTime-Glo MT Cell Viability Assay in HepG2 cells - 40 hour (AID 1224870); also: nearly all actives have a fitted effect of over 50% in size
In short: (§4)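 HepG2 cells (600/well) mixed with RealTime-Glo MT reagent, settled 5 h at 37 C/5% CO2 before compound addition. Nonlytic NanoLuc luminescence from viable-cell prosubstrate reduction read repeatedly during 40 h treatment at 37 C.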

[9] = qHTS RealTime-Glo MT Cell Viability Assay in HepG2 cells - 8 hour (AID 1224873); also: nearly all actives have a fitted effect of over 55% in size
In short: as §4

[10] = A CellTox Green Cytotoxicity Assay to monitor cytotoxicity in HEK293 cells - 24 hour (AID 1224875); also: nearly all actives have a fitted effect of over 45% in size
In short: as §3

[11] = qHTS RealTime-Glo MT Cell Viability Assay in HepG2 cells - 32 hour (AID 1224877); also: nearly all actives have a fitted effect of over 55% in size
In short: as §1

[12] = A CellTox Green Cytotoxicity Assay to monitor cytotoxicity in HepG2 cells - 24 hour (AID 1224878); also: nearly all actives have a fitted effect of over 45% in size; also: potency is read from the fitted curve at half-maximal effect
In short: (§5)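 Measurements at 0, 8, 16, 24, 32 and 40 h of treatment captured CellTox Green fluorescence in HepG2 cells that had been co-plated with reagent and preincubated 5 h at 37 C/5% CO2.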

[13] = A CellTox Green Cytotoxicity Assay to monitor cytotoxicity in HepG2 cells - 40 hour (AID 1224879); also: nearly all actives have a fitted effect of over 40% in size; also: potency is read from the fitted curve at half-maximal effect
In short: as §5

[14] = qHTS assay to identify small molecule agonists of the hypoxia (HIF-1) signaling pathway (AID 1224846; active = well fitted activation curve with a large enough effect in the signal ratio in the repeat runs, not every such curve was filed as active; the % refers to the signal ratio)
In short: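 Reporter induction in HRE-bla ME-180 cells is taken as agonism: cells sit 5 hrs after plating, receive compounds or DMSO only, incubate 17 hrs at 37C under 5% CO2, and are loaded with CCF4-AM for beta-lactamase FRET measurement.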

[15] = A CellTox Green Cytotoxicity Assay to monitor cytotoxicity in HEK293 cells - 40 hour (AID 1224871); also: nearly all actives have a fitted effect of over 45% in size
In short: as §3

[16] = qHTS RealTime-Glo MT Cell Viability Assay in HEK293 cells - 16 hour (AID 1224872)
In short: as §2

[17] = qHTS RealTime-Glo MT Cell Viability Assay in HEK293 cells - 40 hour (AID 1224874); settings: RealTime-Glo luminescence; max response: hits give low values; also: nearly all actives have a fitted effect of over 50% in size
In short: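 HEK293 + NanoLuc + prosubstrate, 600 cells/well; 5 h, 37 C/5% CO2; compound 23 nL in DMSO by pintool; 37 C; luminescence read at 0, 8, 16, 24, 32 and 40 h time points.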

[18] = A CellTox Green Cytotoxicity Assay to monitor cytotoxicity in HepG2 cells - 16 hour (AID 1224876); also: nearly all actives have a fitted effect of over 45% in size
In short: as §5

[19] = qHTS assay to identify small molecule antagonists of the estrogen related receptor (ERR) signaling pathway from Tox21 library (AID 1224848); also: nearly all actives have a fitted effect of over 50% in size
In short: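 Compounds dissolved in DMSO are pin-transferred onto ERR reporter cells (2,000 per well) that have settled for 6 h at 37 C. Plates then incubate 18 h at 37 C before ONE-Glo luciferase reagent and a luminescence read 30 min later.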

[20] = qHTS assay to identify small molecule agonists of the estrogen related receptor (ERR) signaling pathway from Tox21 library (AID 1224849; calls by dose curve; also: nearly all actives have a fitted effect of over 15% in size); settings: ERR reporter cell line, ONE-Glo luciferase, 18 h; at 92.4 µM (top of the series) unless noted
In short: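 Tox21 compounds tested for ERR agonism in an NTP reporter cell line: 18 h treatment at 37 C, then ONE-Glo luminescence.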

Thyrotropin receptor (Homo sapiens), sequence (P16473 whole entry, looked up): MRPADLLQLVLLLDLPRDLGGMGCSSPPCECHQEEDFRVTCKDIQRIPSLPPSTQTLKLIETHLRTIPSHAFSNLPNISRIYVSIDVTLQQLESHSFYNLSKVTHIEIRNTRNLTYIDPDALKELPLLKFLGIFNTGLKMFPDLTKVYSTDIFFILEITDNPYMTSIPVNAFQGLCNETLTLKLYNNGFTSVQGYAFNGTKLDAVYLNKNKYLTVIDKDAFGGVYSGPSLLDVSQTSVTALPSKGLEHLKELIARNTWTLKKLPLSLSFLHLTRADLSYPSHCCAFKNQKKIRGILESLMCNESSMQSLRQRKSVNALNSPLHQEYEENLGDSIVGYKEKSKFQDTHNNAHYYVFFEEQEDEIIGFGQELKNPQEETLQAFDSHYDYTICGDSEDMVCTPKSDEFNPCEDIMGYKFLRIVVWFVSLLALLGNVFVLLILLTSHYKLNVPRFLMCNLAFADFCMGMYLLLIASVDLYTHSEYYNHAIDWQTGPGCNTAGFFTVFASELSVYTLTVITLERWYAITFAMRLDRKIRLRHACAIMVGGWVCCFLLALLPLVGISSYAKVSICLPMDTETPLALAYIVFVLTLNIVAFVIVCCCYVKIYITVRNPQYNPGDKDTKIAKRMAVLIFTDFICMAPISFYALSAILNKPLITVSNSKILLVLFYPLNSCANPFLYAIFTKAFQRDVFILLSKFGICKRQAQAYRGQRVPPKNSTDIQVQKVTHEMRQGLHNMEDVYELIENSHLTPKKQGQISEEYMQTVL

## CCCCOc1cc(C(=O)NCCN(CC)CC)c2ccccc2n1
[1]
  Potency: inactive
[2]
  Potency: inactive
[3]
  Potency: inactive
[4]
  Potency: inactive
[5]
  Potency: inactive
[6]
  Potency: 21.3 µM (active)
[7]
  Potency: inactive
[8]
  Potency: inactive
[9]
  outcome: inactive
[10]
  Potency: inactive
[11]
  Potency: inactive
[12]
  Potency: 21.3 µM (active)
[13]
  Potency: 23.9 µM (active)

## CN1CCN(c2c(F)cc3c(=O)c(C(=O)O)cn4c3c2SCC4)CC1
[1]
  Potency: inactive
[2]
  Potency: inactive
[14]
  outcome: inactive
[4]
  Potency: inactive
[5]
  Potency: inactive
[6]
  Potency: inactive
[7]
  Potency: inactive
[15]
  Potency: inactive
[16]
  Potency: inactive
[9]
  outcome: inactive
[17]
  max response: 6.23%
[10]
  Potency: inactive
[18]
  Potency: inactive
[11]
  Potency: inactive
[12]
  Potency: inactive
[13]
  Potency: inactive

## COc1cc(Cl)ccc1Cl
[1]
  Potency: inactive
[2]
  Potency: inactive
[3]
  Potency: inactive
[4]
  Potency: inactive
[5]
  Potency: inactive
[6]
  Potency: inactive
[7]
  Potency: inactive
[8]
  Potency: inactive
[16]
  Potency: inactive
[9]
  outcome: inactive
[17]
  max response: -0.591%
[18]
  Potency: inactive
[11]
  Potency: inactive
[12]
  Potency: inactive
[13]
  Potency: inactive

## CC(=O)N(CC(O)CN(C(C)=O)c1c(I)c(C(=O)NCC(O)CO)c(I)c(C(=O)NCC(O)CO)c1I)c1c(I)c(C(=O)NCC(O)CO)c(I)c(C(=O)NCC(O)CO)c1I (stereo unspecified)
[1]
  Potency: inactive
[2]
  Potency: inactive
[3]
  Potency: inactive
[4]
  Potency: inactive
[5]
  Potency: inactive
[6]
  Potency: inactive
[7]
  Potency: inactive
[8]
  Potency: inactive
[15]
  Potency: inactive
[16]
  Potency: inactive
[9]
  outcome: inactive
[17]
  max response: 0.602%
[10]
  Potency: inactive
[18]
  Potency: inactive
[11]
  Potency: inactive
[12]
  Potency: inactive
[13]
  Potency: inactive

## CC(C)(C)c1ccc(OC(=O)c2ccccc2O)cc1
[1]
  Potency: inactive
[2]
  Potency: inactive
[14]
  outcome: inactive
[19]
  Potency: inactive
[20]
  activity change, positive = activation: 132% (active)
[5]
  Potency: inactive
[6]
  Potency: inactive
[7]
  Potency: inactive
[8]
  Potency: inactive
[16]
  Potency: inactive
[9]
  outcome: inactive
[17]
  max response: -15.3%
[10]
  Potency: inactive
[18]
  Potency: inactive
[11]
  Potency: inactive
[12]
  Potency: inactive
[13]
  Potency: inactive

## Cc1c(C(=O)NCCO)[n+](=O)c2ccccc2n1[O-]
[1]
  Potency: inactive
[2]
  Potency: inactive
[3]
  Potency: inactive
[4]
  Potency: inactive
[5]
  Potency: inactive
[6]
  Potency: inactive
[15]
  Potency: inactive
[16]
  Potency: inactive
[9]
  outcome: inactive
[17]
  max response: 0.805%
[10]
  Potency: inactive
[18]
  Potency: inactive
[11]
  Potency: inactive
[12]
  Potency: inactive
[13]
  Potency: inactive

## O=C(Cl)c1cccc([N+](=O)[O-])c1
[1]
  Potency: inactive
[2]
  Potency: inactive
[14]
  outcome: inactive
[4]
  Potency: inactive
[19]
  Potency: inactive
[20]
  activity change, positive = activation: 0.643%
[5]
  Potency: inactive
[6]
  Potency: inactive
[7]
  Potency: inactive
[8]
  Potency: inactive
[15]
  Potency: inactive
[16]
  Potency: inactive
[9]
  outcome: inactive
[17]
  max response: 3.57%
[10]
  Potency: inactive
[18]
  Potency: inactive
[11]
  Potency: inactive
[12]
  Potency: inactive
[13]
  Potency: inactive

## CCOC(=O)NCCC[Si](OCC)(OCC)OCC
[1]
  Potency: inactive
[2]
  Potency: inactive
[14]
  outcome: inactive
[4]
  Potency: inactive
[19]
  Potency: inactive
[20]
  activity change, positive = activation: -9.42%
[5]
  Potency: inactive
[6]
  Potency: inactive
[7]
  Potency: inactive
[8]
  Potency: inactive
[15]
  Potency: inactive
[16]
  Potency: inactive
[9]
  outcome: inactive
[17]
  max response: 4.72%
[10]
  Potency: inactive
[18]
  Potency: inactive
[11]
  Potency: inactive
[12]
  Potency: inactive
[13]
  Potency: inactive
